BRCA1 expr act: BRCA1 expression activation | MCF7-BRCA1-FFLuc reporter, luminescence, 48 h; response scale: scaled: vehicle 0%, 10 µM genistein 100% | AID 624202 | 1.1% of 380,000 active | Potency, µM (titrated, usually from 46.1 µM), for the others: at the top dose activation, actives largely listed as activators; also: nearly all actives have a fitted effect of over 80% in size
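MCF7 cells carrying a BRCA1-firefly luciferase reporter (2000 cells/well, phenol-red free MEM) were attached for 2 h at 37 °C, then given compounds for 48 h. Luminescence was read 15 min after luciferase reagent; activity normalized to genistein (10 microM) and DMSO.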
GLP1R cytotox: cytotoxicity counter-screen for GLP-1 receptor inverse agonists | 0.13% of 410,000 active | Potency, µM (top dose mostly 38.3 µM), for the others: at the highest dose activity change, negative = inhibition, most hits filed as inhibitors | HEK293 cAMP-luciferase reporter cells, luminescence, 24 h;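 also: loss of luciferase light is scored as toxicity; % is scaled to controls: 0 for no effect and ±100 for the full control effect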
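To flag toxic compounds, the library was rerun on cells for 24 hr at 37 deg C and 5% CO2. Viability-linked luminescence was captured 12 min after adding luciferase detection reagent.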
Integrin act MD: integrin-mediated muscular dystrophy alleviation activation | alpha7betagal myoblasts, beta-gal FDG fluorescence, 48 h | Potency, µM (titrated, usually from 38.3 µM), for the others: at the top dose activation, most hits filed as activators | 0.064% of 350,000 active | AID 624291;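 also: 100% = response of the positive control SU9516; nearly all actives have a fitted effect of over 60% in size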
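alpha7betagal+/- myoblasts (passage 13, 250/well) treated 48 h at 37C with compounds at 1:260 dilution of DMSO stock. Lysed, then beta-galactosidase activity read as FDG fluorescence (ex 480/em 540) after 30 min, with pre-read for autofluorescence.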
GLP-1R agonist: activates the human GLP-1 receptor | HEK293 GLP-1R CRE-luciferase, luminescence, 4-6 h; cells express a hypersensitive GLP-1R form | Potency, µM (titrated, usually from 45.6 µM), inactives show at the highest dose activation, hits mostly activators | 0.007% of 380,000 active | AID 624172; also: % of control where 0% means no effect
Target sequence (P43220 whole entry, looked up): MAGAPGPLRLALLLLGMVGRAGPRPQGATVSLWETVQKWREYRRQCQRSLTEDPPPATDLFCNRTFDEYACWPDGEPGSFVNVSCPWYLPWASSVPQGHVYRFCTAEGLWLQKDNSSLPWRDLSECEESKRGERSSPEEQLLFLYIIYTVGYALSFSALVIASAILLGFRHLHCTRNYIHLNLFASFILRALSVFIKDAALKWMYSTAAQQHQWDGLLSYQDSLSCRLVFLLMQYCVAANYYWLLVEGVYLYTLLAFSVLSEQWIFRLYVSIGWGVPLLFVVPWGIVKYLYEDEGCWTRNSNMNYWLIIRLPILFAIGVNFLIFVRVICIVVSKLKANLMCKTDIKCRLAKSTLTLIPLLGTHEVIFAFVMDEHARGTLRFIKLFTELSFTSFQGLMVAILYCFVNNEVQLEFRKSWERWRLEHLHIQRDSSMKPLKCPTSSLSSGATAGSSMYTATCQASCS
GLP-1R inv ag: acts as inverse agonist at human GLP-1 receptor; HEK293 GLP-1R CRE-luciferase, luminescence, 24 h; GLP-1R form is constitutively active; Potency, µM (series often up to 38.3 µM), inactives show at the top dose activity change, negative = inhibition, hits mostly inhibitors; 1.6% of 410,000 active; AID 624417; also: % is scaled to controls: 0 for no effect and ±100 for the full control effect; nearly all actives have a fitted effect of over 55% in size
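GLP-1R inverse agonism mode: basal reporter luminescence in engineered HEK293 cells measured after one day of compound exposure at 37 deg C, with a 12 min room-temperature detection step.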
* marks the source's active call; other numbers are inactive results; ? = inconclusive; · = no result given; [ ] = remark or other dose. Compounds with a hit are over-represented: about 2.7% of the library has one in this group of screens. Calls follow the shape of the dose curve; as a rule, active = well fitted curve in the direction sought with a large enough effect; inconclusive = small, poorly fitted or top-dose-only effect, or another doubt; inactive = no such curve, though single readings can be large; an effect the other way counts as inactive or inconclusive. Potency is read from the fitted curve at half-maximal effect.

SMILES | BRCA1 expr act | GLP1R cytotox | Integrin act MD | GLP-1R agonist | GLP-1R inv ag
CC1CCN(C(=O)CSCc2ccc(Cl)cc2)CC1 | 2.8µM* | 11% | 20% | 21% | ?
Cc1ccc(/C=N/NC(=O)CSc2nc3ccccc3n2Cc2ccc(Cl)cc2)o1 | -36% | -23% | -26% | -9% | 10µM*
CCn1nc(-c2ccccc2)c(-c2ccccc2)c(C(=O)Nc2nc(C)c(C(=O)N(C)C)s2)c1=O | · | 1% | · | · | -1%
Cc1c(C)n(Cc2ccccc2)c2ccc(C(=O)NCCCN3CCOCC3)cc12 | -3% | -24% | 0% | 19% | 1µM*
C=C1C[C@@H]2[C@H]3CCC4=CC(=O)C=C[C@]4(C)[C@@]3(F)[C@@H](O)C[C@]2(C)[C@]1(O)C(=O)COC(C)=O | · | · | · | 0% | ·
CC(=O)N1CCc2cc(Br)cc(S(=O)(=O)N3CCN(c4cc(C)ccc4C)CC3)c21 | · | 0% | · | · | 8%
CCOc1ccc(CNC(=O)Cn2ccc3cc(S(=O)(=O)N4CCCCC4)ccc32)cc1 | · | -3% | · | · | -25%
Cc1cc(N2CCCCC2)nc2ccc(NC(=O)c3ccc(Br)o3)cc12 | -17% | ? | -14% | -7% | 2.8µM*
COc1ccccc1NC(=O)C1=C(C)Nc2nc(SCc3ccccc3Cl)nn2C1c1cccnc1 (configuration not stated) | 8% | 4% | · | -1% | 3%
CCCCCCSc1ccc([C@H]2N[C@@](Cc3ccccc3)(C(=O)OC)[C@H]3C(=O)N(C)C(=O)[C@@H]23)cc1 | -59% | -6% | -28% | 12% | 11µM*
CN(C)S(=O)(=O)Nc1ccc(-c2cn3ccsc3n2)cc1 | 11µM* | 0% | · | 11% | 12%
O=C(NCCc1ccccc1)c1cccc(NC(=O)C2CCCCC2)c1 | 84% | -8% | -17% | -1% | ?
CCOc1ccc2[nH]c(=O)c(CN(Cc3cccs3)Cc3nnnn3C(C)(C)CC)cc2c1 | -83% | 11µM* | -5% | 1% | ?
Cc1cccc(C(=O)NCC(=O)OCc2cc(=O)n3nc(C4CCCCC4)sc3n2)c1 | 22% | 6% | · | · | 18%
COc1cc(C(=O)O[C@H]2C/C(C)=C/CC[C@]3(C)O[C@@H]3C(O)C2C(C)C)cc(OC)c1OC (some centres not stated) | -37% | -15% | 0% | 25% | ?
COc1cc(NC(=O)C2C3C=CC(C3)C2C(=O)O)ccc1NC(=O)c1ccccc1 (configuration not stated) | 22% | -12% | 8.9µM* | -2% | 17%
Cc1cc(NC(=O)CCN2CCC(C)CC2)ccc1Br | -24% | 19% | -10% | 12% | 10µM*
Cc1ccc(C)c(NS(=O)(=O)c2cc3c(cc2C)n(C)c(=O)c(=O)n3C)c1 | · | -2% | · | · | 9%
C=CCn1c(C)c(C(C)=O)c(N2CCN(C(c3ccccc3)c3ccccc3)CC2)nc1=S | -62% | ? | -27% | 8% | 7.1µM*
CCc1ccc(NC(=O)CSc2nc(-c3ccccc3)no2)cc1 | · | -3% | · | · | ?
O=CNc1ccc(/C=C/c2ccnc3ccccc23)cc1 | 29% | · | · | · | ·
O=C(Cc1ccc(NC(=O)N2CCSc3ncccc32)cc1)NCc1ccccc1 | · | -1% | · | · | 9%
COc1ccccc1N1CCN(Cc2cc(Br)c(O)c3ncccc23)CC1 | -76% | 1.1µM* | -34% | -7% | ?
CCOC(=O)c1[nH]c2c(c1Cc1ccccc1)C(=O)CC(c1ccccc1)C2 (configuration not stated) | · | -13% | · | · | 11µM*
CCn1cc(C(=O)Nc2cccc(Cl)c2)c2cc(OC)c(OC)cc2c1=O | -37% | -17% | · | 0% | -30%
SMILES | BRCA1 expr act | GLP1R cytotox | Integrin act MD | GLP-1R agonist | GLP-1R inv ag
CC(=O)O[C@H](C)OC(=O)[C@@H](C)c1ccc(-c2ccccc2)c(F)c1 | · | · | · | -1% | ·
O=C1C=C(c2ccc(OC(F)(F)F)cc2)C[C@@H](c2ccc(Cl)cc2)C1 | -28% | ? | 5% | 6% | 10µM*
CCOC(=O)CNC(=O)c1sc(NC(=O)c2ccccc2F)nc1C | ? | 9% | -9% | 0% | -11%
COc1ccc(NC(=O)c2cc(S(=O)(=O)Nc3ccc(OC)cc3)cs2)cc1 | -39% | -12% | -32% | 16% | ?
COc1cc2nc(N3CCCN(C)CC3)nc(NC3CCN(Cc4ccccc4)CC3)c2cc1OC | -70% | · | · | · | ·
CC(C)n1ncc2c(C(=O)Nc3cccc(C#N)c3)cc(C3CC3)nc21 | -53% | 22% | 1% | -1% | 8.9µM*
Cc1ccc(NC(=O)CSc2ncccn2)c([N+](=O)[O-])c1 | 11µM* | -5% | 6% | 24% | 16%
Cc1cc(C(=O)CSc2nnc(N)s2)c(C)n1C1CC1 | 7.9µM* | -13% | 7% | 5% | 38%
O=C1NN(c2ccc(Br)cc2)C(=O)/C1=C\c1ccc(O)cc1O | -25% | 388% | ? | 0% | ?
CCOC(=O)c1ccc(NC(=O)c2nn(C)cc2Br)cc1 | 5µM* | 13% | -37% | -3% | 12%
CCN(CC)c1nc2ccccc2c(N)c1-c1ccccc1 | -32% | -6% | -14% | -1% | 2.5µM*
COc1ccc2c(c1)C=C/C2=C/c1ccc(N(C)C)cc1 | 80% | · | · | · | ·
CC[N+]1(CC(=O)c2cccs2)CCCCC1 | -4% | · | · | · | ·
COc1ccc(NC(=O)COc2cccnc2[N+](=O)[O-])cc1OC | 0% | 2%[7.66 µM] | -8% | 0% | 10%[7.66 µM]
CCN1C(=O)[C@H]2[C@@H](c3ccc(-c4cccc(Cl)c4)cc3)N3CCCC[C@@]3(C(=O)OC)[C@H]2C1=O | -18% | -24% | -3% | -1% | 10µM*
O=C(Nc1ccc2[nH]ccc2c1)c1cccs1 | 3.2µM* | 0% | 7% | 6% | 1%
C=CCN1C(=O)[C@]2(c3ccccc31)C1CCCC=C1C(C#N)=C(N)C2(C#N)C#N (some centres not stated) | -60% | 2% | -16% | -11% | -6%
Cc1cccc(-c2noc(-c3cccnc3NCc3ccccc3Cl)n2)c1 | 21% | 4% | · | · | 13%
COc1ccccc1/C=N/N1C(=O)C2C3C=CC(CC3)C2C1=O (configuration not stated) | 0% | -5% | 17% | 4% | -32%
Cc1ccc(C2(c3noc(CN4CCC(c5ccncc5)CC4)n3)CCCC2)cc1 | -12% | -19% | -27% | ? | 4µM*
O=C(Nc1ccc(F)c(F)c1)c1cnn2c1NC(=C1CC1)C=C2C(F)F | 3% | · | · | · | ·
COc1cccc(C(=O)Nc2nc3c(s2)CN(C)CC3)c1 | 14µM* | 11% | -19% | 3% | 5%
CCCCNc1c(-c2ccc(SC3CCCCC3)c(OC)c2)nc2ccc(C)cn12 | -41% | 0% | -38% | -3% | 8.9µM*
C/C(=N\OCc1ccc(C#N)cc1)c1ccccc1 | ? | 6% | 0% | -7% | 18%
COc1ccc(NC(=O)COCc2cc(-c3ccco3)on2)cc1Cl | · | 0% | · | · | 13%
